# Measured values taken from PubChem BioAssay (Tox21).
# Calls of active or inactive are those of the source. The call rests on the fitted dose curve; in most records, active means well fitted curve in the direction sought with a large enough effect in the repeat runs; inconclusive means weak or mixed curves; inactive means flat fitted curve, though single readings scatter.
# Experiment: qHTS assay to test for compound auto fluorescence at 590 nm (red) in HEK293 cells (AID 720679)
# Details: red autofluorescence 540/590 nm; series mostly up to 91.3 µM
# Procedure, shortened: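 Red autofluorescence, HEK293 cells: 2,000 cells/well; attach 4-5 hr 37C; add 23 nL cpd or DMSO; incubate o/n 37C 5% CO2; read Ex540/Em590; Rose Bengal sodium reference.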
row,SMILES,outcome
1,NC(N)=NC(=O)c1nc(Cl)c(N)nc1N,inactive
2,NC(=O)c1cnccn1,inactive
3,Cc1noc(NS(=O)(=O)c2ccc(N)cc2)c1C,inactive
4,Nc1ccc(S(=O)(=O)Nc2nccs2)cc1,inactive
5,O=c1ccc2ccccc2o1,inactive
6,Nc1ccc(O)c(C(=O)O)c1,inactive
7,CCOc1ccc(NC(=O)CC(C)O)cc1 (stereo unspecified),inactive
8,CC(O)CO (stereo unspecified),inactive
9,O=C(O)CCCCCCCC(=O)O,inactive
10,O=S(=O)(O)c1ccc2cc(O)ccc2c1,inactive
11,CC(O)C(=O)O (stereo unspecified),inactive
12,Oc1ccc(/C=C/c2cc(O)cc(O)c2)cc1,inactive
13,NC(=O)c1ccccc1O,inactive
14,CC(C)[C@@H]1CC[C@@H](C)C[C@H]1O,inactive
15,C1N2CN3CN1CN(C2)C3,inactive
16,CC(O)CN(CCN(CC(C)O)CC(C)O)CC(C)O (stereo unspecified),inactive
17,Cc1cn([C@H]2C[C@H](N=[N+]=[N-])[C@@H](CO)O2)c(=O)[nH]c1=O,inactive
18,CCCN(CCC)S(=O)(=O)c1ccc(C(=O)O)cc1,inactive

row,SMILES,outcome
1,CC(=O)Nc1nnc(S(N)(=O)=O)s1,inactive
2,CCCCOC(=O)CC(CC(=O)OCCCC)(OC(C)=O)C(=O)OCCCC,inactive
3,NNC(=O)c1ccncc1,inactive
4,CCCCC(CC)COC(=O)/C=C/c1ccc(OC)cc1 (stereo unspecified),inactive
5,NC(=O)NC1NC(=O)NC1=O (stereo unspecified),inactive
6,OC(Cn1cncn1)(Cn1cncn1)c1ccc(F)cc1F,inactive
7,COc1ccc2[nH]cc(CCNC(C)=O)c2c1,inactive
8,CC(C)(Oc1ccc(C2CC2(Cl)Cl)cc1)C(=O)O (stereo unspecified),inactive
9,Cc1ccc(O)cc1,inactive
10,O=C(O)C(=O)O,inactive
11,O=c1cc[nH]c(=S)[nH]1,inactive
12,Cc1cc(=O)n(-c2ccccc2)n1C,inactive
13,CCCNC(=O)NS(=O)(=O)c1ccc(Cl)cc1,inactive
14,Nc1ccn([C@H]2CC[C@@H](CO)O2)c(=O)n1,inactive
15,CC(=O)NS(=O)(=O)c1ccc(N)cc1,inactive
16,O=C(O)CCC(=O)O,inactive
17,Nc1ccc(C(=O)O)cc1,inactive
18,NC(N)=O,inactive
